CYP2C19 inh = blockers of cytochrome P450 2C19 activity – biochemical, luminescence, ADME assay, primary screen. inhibition, % at 5 µM. CYP2C19 Supersomes, luciferin-H EGE luminescence, 30 min. actives 21% (n = 96,000). P33261. AID 778, 2007;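 active means CYP2C19 inhibition above a set limit at 5 µM in the primary screen, cut at about 50% in these data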
Mac1 fbg inh = inhibitors of CD11b/CD18 adhesion to fibrinogen, primary screen, K562 cells, luminescence; ATPlite luminescence; Mn2+ added to activate the integrin; actives 0.54% (n = 93,000); AID 1497, 2009; inhibition, % at 10 µM; Integrin beta-2 (Homo sapiens) + Integrin alpha-M (Homo sapiens), P05107+P11215;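 active means primary inhibition of 50% or more at 10 µM, then 40% or more on retest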
CD11b adhes enh = enhancers of CD11b/CD18 adhesion to fibrinogen, primary screen, K562 cells, luminescence. activation, % at 10 µM. ATPlite luminescence. AID 1499, 2009. Integrin beta-2 (Homo sapiens) + Integrin alpha-M (Homo sapiens), P05107+P11215. actives 0.07% (n = 93,000);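 active means 10 µM primary screen giving 50% or more activity, confirmed by 40% or more on retest at that dose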
CYP2C9 inhib = blockers of cytochrome P450 2C9 activity – biochemical, luminescence, ADME assay, primary screen | P11712 | AID 777, 2007 | inhibition, % at 5 µM | actives 20% (n = 96,000) | CYP2C9 Supersomes, luciferin-H conversion;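 active means blocking of liver enzyme CYP2C9 beyond about 50% at 5 µM, limit read from the data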
Target sequence (P11712 whole entry, looked up): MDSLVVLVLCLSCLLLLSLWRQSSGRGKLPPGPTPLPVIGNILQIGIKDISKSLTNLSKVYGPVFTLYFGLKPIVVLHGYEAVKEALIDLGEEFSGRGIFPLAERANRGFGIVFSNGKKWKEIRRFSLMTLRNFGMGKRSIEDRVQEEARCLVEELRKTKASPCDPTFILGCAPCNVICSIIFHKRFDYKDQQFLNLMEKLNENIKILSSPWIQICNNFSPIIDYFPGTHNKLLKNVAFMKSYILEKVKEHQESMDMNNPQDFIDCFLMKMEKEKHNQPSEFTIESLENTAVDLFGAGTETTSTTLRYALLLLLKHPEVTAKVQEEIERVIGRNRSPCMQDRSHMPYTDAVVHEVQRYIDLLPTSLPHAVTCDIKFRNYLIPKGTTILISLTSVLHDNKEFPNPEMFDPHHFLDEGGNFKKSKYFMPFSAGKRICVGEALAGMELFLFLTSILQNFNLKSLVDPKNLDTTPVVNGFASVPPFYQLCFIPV
CYP2C9 activ = human CYP2C9 activators, primary screen, biochemical, luminescence; Cytochrome P450 2C9 (Homo sapiens), P11712; recombinant CYP2C9, luciferin-H conversion; hits give high values; factor 1 = untreated enzyme, 0 = blocked; activation factor at 5 µM; actives 1.4% (n = 96,000);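 active means activation factor of 2 or more for CYP2C9 at a 5 µM dose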
CYP2C19 activ = human CYP2C19 activators, primary screen, biochemical, luminescence; AID 1025, 2008; activation factor at 5 µM; recombinant CYP2C19, luciferin-H EGE luminescence; hits give high values; 0 = fully inhibited enzyme, 1 = untreated enzyme; 96,000 tested, under 10 active; Cytochrome P450 2C19 (Homo sapiens), P33261;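 active means activation factor of at least 2 at 5 µM in the primary screen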
Numbers stand for hits; . = inactive; / = no result shown. Sampled rows, rich in hits. Any-hit rate of the full collection: about 28%.

SMILES	CYP2C19 inh	Mac1 fbg inh	CD11b adhes enh	CYP2C9 inhib	CYP2C9 activ	CYP2C19 activ
COCCCn1c(Cc2csc(Nc3cccc(Cl)c3)n2)nnc1SCC(=O)OC	87	.	.	80	.	.
O=C(NCc1ccccc1)C(c1ccncc1)N(C(=O)c1csnn1)C1CC1 (stereo not drawn)	.	/	/	.	.	.
O=C1c2[nH]nc(-c3ccccc3O)c2C(c2cccc(Cl)c2)N1Cc1ccco1 (stereo not drawn)	87	.	.	95	.	.
Cc1cccc(OCC(O)CN2CCN(C3CCCCC3)CC2)c1 (stereo not drawn)	.	.	.	.	.	.
Cc1csc(NC(=O)CN2C(=O)C3CC=CCC3C2=O)n1 (stereo not drawn)	.	.	.	.	.	.
O=C(Cc1ccccc1)Nc1cccc(-c2nnc(-c3ccco3)o2)c1	84	/	/	79	.	.
COc1ccc(C(=O)Oc2ccc(C(C)=O)cc2)c(OC)c1	59	.	.	.	.	.
CCOC(=O)C1CCN(S(=O)(=O)c2ccc(Cl)cc2OC)CC1	84	.	.	.	.	.
CCN(CC)S(=O)(=O)c1ccc2c(c1)nc(SCC(=O)NC1CC1)n2-c1ccccc1OC	.	.	.	75	.	.
CCOc1ccc(S(=O)(=O)N/N=C2/CC(c3ccccc3)Oc3ccccc32)cc1 (stereo not drawn)	56	.	.	88	.	.
Cc1ccc2[nH]c3c(c2c1)CN(C(=O)CN1CCN(Cc2ccc4c(c2)OCO4)CC1)CC3	62.4	.	.	62.2	.	.
O=C1C(C=NCc2ccncc2)=C(O)c2ccccc21	75.9	.	.	84.6	.	.
COC(=O)c1c(C)[nH]c(C)c1-c1ccccc1Cl	61	.	.	.	.	.
CCOc1cc(C(=S)N2CCCCC2)ccc1OS(=O)(=O)c1ccc(Cl)cc1	71.5	/	/	80.6	.	.
N#CC1=C(N)OC2=C(C(=O)CCC2)C1c1ccc(OC(=O)N2CCOCC2)cc1 (stereo not drawn)	.	.	.	.	.	.
COc1ccc(OC)c(NC(=O)C(=O)N/N=C/c2ccccc2[N+](=O)[O-])c1	.	/	/	.	2.2	.
C=CCc1cccc(CNc2nc3ccccc3n2CC)c1O	.	.	.	.	2.1	.
COCCn1c(Cc2ccccc2)nnc1SCc1ccc([N+](=O)[O-])cc1	/	.	.	/	/	/
Cc1cc(N2CCN(C(=O)OC(C)(C)C)CC2)n2ncnc2n1	.	.	.	.	.	.
Cc1ccccc1NS(=O)(=O)c1cc(C(N)=O)ccc1C	97	.	.	.	.	.
O=C1CC(C(=O)NC2CCCCC2)C(c2ccccc2)O1 (stereo not drawn)	.	.	.	.	.	.
CCOC(=O)c1[nH]c(C)c(C(=O)N2CCN(c3cccc(Cl)c3)CC2)c1C	68	.	.	88	.	.
Cc1cc(NC(=O)CCC(=O)N(CC(=O)NC2CCCC2)Cc2ccco2)no1	.	.	.	.	.	.
O=C(COC(=O)c1ccccc1F)c1ccc(-n2nncc2-c2ccco2)cc1	.	.	.	.	.	.
CCNCc1cc(OCC)c(OCC(=O)NCCc2ccccc2)cc1Cl	88.0	/	/	.	.	.
SMILES	CYP2C19 inh	Mac1 fbg inh	CD11b adhes enh	CYP2C9 inhib	CYP2C9 activ	CYP2C19 activ
O=C(CCCc1c[nH]c2ccccc12)N1CCOCC1	66.8	.	.	.	.	.
Cc1cc(C)n2c(Nc3ccc4c(c3)OCCO4)c(-c3ccc(C)o3)nc2n1	.	.	.	.	.	.
CC(C)SCc1nc2ccccc2[nH]1	.	.	.	.	.	.
CCOC(=O)C1=C(C)N=C2SC(C(=O)OC)=CC(=O)N2C1c1ccc(F)cc1 (stereo not drawn)	50	.	.	.	.	.
COC(=O)c1ccc(NC(=O)COC(=O)c2cccc3c(=O)c(C)c(-c4ccccc4)oc23)cc1	/	.	.	/	/	/
Cc1ccc(CC2(O)CC(C)N(C)CC2C)c(C)c1 (stereo not drawn)	.	.	.	.	.	.
O=C(C1CCN(S(=O)(=O)c2ccc(Br)s2)CC1)N1CCc2ccccc21	.	.	.	.	.	.
CCOC(=O)Cn1nnnc1CN(Cc1ccc(OC)cc1)Cc1cc2cc(C)cc(C)c2[nH]c1=O	.	.	.	.	.	.
Cc1cc(C)c(NC(=O)c2cc3c(nc4sccn43)s2)c(C)c1	.	.	.	.	.	.
COc1ccc(Oc2c(-c3ccc(O)cc3O)n[nH]c2C)cc1	100	.	.	100	.	.
CC(C)OC(=O)c1cccnc1N1CCN(c2ccc(F)cc2)CC1	63	.	.	.	.	.
Cc1ccc2oc(-c3cccc(NC(=O)c4ccc(Br)o4)c3)nc2c1	.	.	.	53	.	.
CCOC(=O)c1sc(NC(=O)c2cccs2)cc1C	.	.	.	65	.	.
C=C(C)CSc1nnc2n(Cc3ccccc3)c(=O)c3c4c(sc3n12)CCC4	.	.	.	.	.	.
CCOC(=O)c1c(NC(=O)c2ccco2)n(C2CCCCC2)c2nc3ccccc3nc12	.	.	.	55	.	.
CCN(CC)S(=O)(=O)c1ccc(OCC(=O)NCc2ccccc2)cc1	.	.	.	67.1	.	.
O=C1CCc2cc(S(=O)(=O)N3CCC(C(=O)NCc4ccccn4)CC3)ccc2N1	.	.	.	.	.	.
CCOc1ccc(S(=O)(=O)N2c3ccccc3CC2C)cc1 (stereo not drawn)	52	.	.	94	.	.
Cc1ccc(NC(=O)c2ccc(CN3CCc4ccccc4C3)cc2)cc1	.	.	.	.	.	.
COc1cccc(C(=O)SC2=NCCS2)c1	.	.	.	.	.	.
CC1CC(C)CN(CC(C)(C)NS(=O)(=O)c2ccc(Cl)cc2)C1 (stereo not drawn)	75.6	.	.	56.4	.	.
COc1ccc(-c2cc(CNC(=O)CN(C)Cc3ccccc3)on2)cc1	.	.	.	.	.	.
Cc1ccc(S(=O)(=O)N2CCN(C(=O)c3cccc(F)c3)CC2)cc1	.	.	.	.	.	.
Cc1ccc2nc(-c3ccc(N4C(=N)SC5CS(=O)(=O)CC54)cc3)sc2c1 (stereo not drawn)	/	.	.	/	/	/
CCN1CCN(C(=O)Cn2ncc3c2-c2ccccc2OC3)CC1	.	.	.	.	.	.
SMILES	CYP2C19 inh	Mac1 fbg inh	CD11b adhes enh	CYP2C9 inhib	CYP2C9 activ	CYP2C19 activ
CCCCCn1c(-c2ccco2)nc2nc3ccccc3nc21	.	.	.	.	.	.
COCCSc1nnc(NC(=O)CSCc2ccccc2)s1	.	.	.	59.0	.	.
COc1ccc(S(=O)(=O)NC2CCCC2)c(Cl)c1Cl	97.8	.	.	54.3	.	.
O=c1[nH]c(Cn2nnc(-c3ccccc3)n2)nc2scc(-c3ccccc3)c12	.	.	.	82.0	.	.
Cc1ccc(S(=O)(=O)N2CCN(c3ccc4nnc(-c5ccccc5)n4n3)CC2)cc1	94.8	.	.	99.1	.	.
Cc1cc(C(=O)NC2CCCc3ccccc32)c(C)o1 (stereo not drawn)	.	.	.	69.6	.	.

Source: PubChem BioAssay
